# Results: PubChem BioAssay (NCATS)
# Values joined by “and” are separate entries in the source; they are usually repeats but may differ in a detail not shown here. Equal entries are not always repeated. Records with an inconclusive call do not appear. A call without a number means that no potency is given here. A number with no mark means an inactive call. Active and inactive are the calls of the source. The call rests on the fitted dose curve; in most records, active means well fitted curve in the direction sought with a large enough effect; inconclusive means small, poorly fitted or top-dose-only effect, or another doubt; inactive means no such curve, though single readings can be large; an effect the other way counts as inactive or inconclusive.
# Assays:
# [1] = molecular target: Cytochrome P450 3A7 (Homo sapiens) (UniProt P24462); assay: Cytochrome P450 family 3 subfamily A member 7 (CYP3A7) small molecule antagonists: luciferase biochemical qHTS assay (AID 1963596); further: nearly all actives have a fitted effect of over 40% in size
# Method in brief: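 Biochemical CYP3A7 activity measured with P450-Glo system: luciferin formed from proluciferin substrate in NADPH-driven reaction (1 h, room temperature) after 10 min compound preincubation. Signal in relative luminescence units.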
# [2] = Viability qHTS for spleen associated tyrosine kinase inhibitor (SYKi) naive MV4-11 cells (AID 1963823); further: nearly all actives have a fitted effect of over 40% in size; further: potency means the concentration at half of the fitted maximal effect
# Method in brief: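 qHTS, SYK inhibitor-naive MV4-11; 500 cells/well; 72 hr compound exposure, 37 C; CellTiter-Glo added, 10 min RT; luminescence read.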
# [3] = Cellular viability qHTS for adrenocortical cancer (ACC) cell line SW-13 (AID 1963989); conditions: SW-13 ACC cells viability, CellTiter-Glo, 48 h; activity (max response): active compounds read low; further: nearly all actives have a fitted effect of over 65% in size; further: potency means the concentration at half of the fitted maximal effect;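 on activity (max response): cells grown in serum-free medium with ITS supplement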
# Method in brief: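 48 h treatment, SW-13 in ITS/DMEM serum-free; doses up to 46 uM; readout CellTiter-Glo luminescence; curve fit four-parameter logistic.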
# [4] = Cellular viability qHTS for adrenocortical cancer (ACC) cell line NCI-H295R (AID 1963990); further: nearly all actives have a fitted effect of over 60% in size; further: potency means the concentration at half of the fitted maximal effect
# Method in brief: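 Compound titrations (up to 46 uM final) are applied to NCI-H295R cultures for 48 h at 37C. Viable cell number is estimated by CellTiter-Glo signal, normalised to DMSO and doxorubicin controls.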
# Chain of Cytochrome P450 3A7 (Homo sapiens) (P24462 whole entry, looked up): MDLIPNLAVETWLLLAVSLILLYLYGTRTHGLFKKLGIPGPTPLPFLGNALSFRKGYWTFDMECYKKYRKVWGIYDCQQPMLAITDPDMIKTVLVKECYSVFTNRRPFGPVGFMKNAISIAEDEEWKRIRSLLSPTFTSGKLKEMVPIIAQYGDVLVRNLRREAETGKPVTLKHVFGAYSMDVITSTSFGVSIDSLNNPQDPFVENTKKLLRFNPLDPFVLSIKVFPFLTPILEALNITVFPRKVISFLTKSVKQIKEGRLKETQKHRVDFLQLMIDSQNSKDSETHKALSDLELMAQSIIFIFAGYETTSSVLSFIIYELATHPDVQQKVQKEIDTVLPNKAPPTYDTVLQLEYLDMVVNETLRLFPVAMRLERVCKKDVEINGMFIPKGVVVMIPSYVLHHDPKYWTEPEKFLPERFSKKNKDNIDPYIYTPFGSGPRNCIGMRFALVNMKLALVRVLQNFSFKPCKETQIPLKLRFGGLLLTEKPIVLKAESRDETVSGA
smiles,measurement,setting,value
CCCNC(C)C(=O)Nc1c(C)csc1C(=O)OC (centres undefined),Potency,[1],inactive
same,Potency,[2],inactive
same,activity (max response),[3],8.19%
same,Potency,[4],inactive
CC1CN(c2cc3c(cc2F)c(=O)c(C(=O)O)cn3-c2ccc(F)cc2F)CCN1 (centres undefined),"activity change, negative = inhibition",[1],17% [at 4.83 µM]
same,viability (% of control),[2],91.3% [at 4.97 µM]
same,activity (max response),[3],-5.86%
same,"activity change, negative = viability loss",[4],1.32% [at 3.81 µM]
Cc1cn([C@H]2C[C@H](F)[C@@H](CO)O2)c(=O)[nH]c1=O,Potency,[1],inactive
same,Potency,[2],inactive
same,activity (max response),[3],3.39%
same,Potency,[4],inactive
O=C1Nc2cc(Cl)ccc2Oc2ccccc21,Potency,[1],inactive
same,Potency,[2],inactive
same,activity (max response),[3],-3.37%
same,Potency,[4],inactive
CN=C(NC#N)Nc1ccc(C2=NNC(=O)CC2C)cc1 (centres undefined),Potency,[1],inactive
same,Potency,[2],inactive
same,activity (max response),[3],-6.43%
same,Potency,[4],inactive
CCCSc1ccc2nc(NC(=O)OC)[nH]c2c1,Potency,[1],inactive
same,Potency,[2],668 nM (active)
same,Potency,[3],366 nM (active)
same,Potency,[4],820 nM (active)
Cc1onc(-c2ccccc2)c1C(=O)Cl,Potency,[1],inactive
same,Potency,[2],inactive
same,activity (max response),[3],12.7%
same,Potency,[4],inactive
CN(C)CC[C@@H](c1ccc(Cl)cc1)c1ccccn1,Potency,[1],inactive
same,Potency,[2],inactive
same,activity (max response),[3],7.75%
same,Potency,[4],inactive
O=C(O)CCC(=O)OC[C@@H](NC(=O)C(Cl)Cl)[C@H](O)c1ccc([N+](=O)[O-])cc1,Potency,[1],inactive
same,Potency,[2],inactive
same,activity (max response),[3],-6.44%
same,Potency,[4],inactive
CCn1c(=O)c(-c2ccc(Cl)cc2Cl)cc2cnc(Nc3ccc(N4CCNCC4)c(F)c3)nc21,Potency,[1],inactive
same,Potency,[2],82 nM (active) and 118 nM (active)
same,activity (max response),[3],-23.5%
same,Potency,[4],inactive
N[C@H]1C(O)O[C@H](CO)[C@@H](O)[C@@H]1O (some centres undefined),Potency,[1],inactive
same,Potency,[2],inactive
same,activity (max response),[3],-3.76%
same,Potency,[4],inactive
CCCN1CCN(c2ccc(C(=O)NC3(C(=O)NCC#N)CCCCC3)cc2)CC1,Potency,[1],inactive
same,Potency,[2],inactive
same,activity (max response),[3],-11.1%
same,Potency,[4],inactive
CN(C)CCN1CCN(c2cccc(Cl)c2)C1=O,Potency,[1],inactive
same,Potency,[2],inactive
same,activity (max response),[3],10.1%
same,Potency,[4],inactive
COC(=O)c1ccc(NC(C)=O)cc1OC,Potency,[1],inactive
same,Potency,[2],inactive
same,activity (max response),[3],-6.56%
same,Potency,[4],inactive
CC12CCC(CC1)C(C)(C)O2,Potency,[1],inactive
same,Potency,[2],inactive
same,activity (max response),[3],13.8%
CC(=O)Oc1cccc(C)c1,Potency,[1],inactive
same,Potency,[2],inactive
same,activity (max response),[3],17.7%
same,Potency,[4],inactive
O=S(=O)(O)NC1CCCCC1,Potency,[1],inactive
same,Potency,[2],inactive
same,activity (max response),[3],6.85%
same,Potency,[4],inactive
OC[C@H]1O[C@@H]2O[C@H]3[C@H](O)[C@@H](O)[C@@H](O[C@H]4[C@H](O)[C@@H](O)[C@@H](O[C@H]5[C@H](O)[C@@H](O)[C@@H](O[C@H]6[C@H](O)[C@@H](O)[C@@H](O[C@H]7[C@H](O)[C@@H](O)[C@@H](O[C@H]8[C@H](O)[C@@H](O)[C@@H](O[C@H]1[C@H](O)[C@H]2O)O[C@@H]8CO)O[C@@H]7CO)O[C@@H]6CO)O[C@@H]5CO)O[C@@H]4CO)O[C@@H]3CO,Potency,[1],inactive
same,Potency,[2],inactive
same,activity (max response),[3],-1.71%
same,Potency,[4],inactive
COc1ccc2c(c1)CCCC2=O,Potency,[1],inactive
same,Potency,[2],inactive
same,activity (max response),[3],14.4%
same,Potency,[4],inactive
OC1(c2ccccc2)CCNCC1,Potency,[1],inactive
same,Potency,[2],inactive
same,activity (max response),[3],4.15%
same,Potency,[4],inactive
CCc1cccc(CC)c1NC(=O)CN(CC(=O)O)CC(=O)O,Potency,[1],inactive
same,Potency,[2],inactive
same,activity (max response),[3],1.3%
same,Potency,[4],inactive
CC(=O)NC(=O)c1ccccc1O,Potency,[1],inactive
same,Potency,[2],inactive
same,activity (max response),[3],-23.9%
same,Potency,[4],inactive
CCOc1cc(OCC)c(C(=O)CCC(=O)O)cc1OCC,Potency,[1],inactive
same,Potency,[2],inactive
same,activity (max response),[3],6%
Nc1ncnc2c1ncn2[C@@H]1O[C@H](COP(=O)(O)O)[C@@H](O)[C@H]1O,Potency,[1],inactive
same,Potency,[2],inactive
same,activity (max response),[3],5.55%
same,Potency,[4],inactive
O=C1NC(c2ccccc2)(c2ccccc2)C(=O)N1COP(=O)(O)O,Potency,[1],inactive
same,Potency,[2],inactive
same,activity (max response),[3],10.4%
same,Potency,[4],inactive
CC(=O)NCc1c(I)c(NC(C)=O)c(I)c(C(=O)O)c1I,Potency,[1],inactive
same,Potency,[2],inactive
same,activity (max response),[3],13.2%
same,Potency,[4],inactive
N#CSCC(=O)O,Potency,[1],inactive
same,Potency,[2],inactive
same,activity (max response),[3],4.51%
same,Potency,[4],inactive
O=c1[nH]c(=O)n([C@H]2C[C@H](O)[C@@H](CO)O2)cc1F,Potency,[1],inactive
same,Potency,[2],29.9 nM (active) and 83.3 nM (active)
same,Potency,[3],3.66 µM (active) and 3.55 µM (active)
COc1cc(C(=O)NCCCCCC(=O)O)cc(OC)c1OC,Potency,[1],inactive
same,Potency,[2],inactive
same,activity (max response),[3],6.24%
same,Potency,[4],inactive
COc1cc(OC)nc(O[C@H](C(=O)O)C(OC)(c2ccccc2)c2ccccc2)n1,Potency,[1],inactive
same,Potency,[2],inactive
same,activity (max response),[3],12.1%
same,Potency,[4],inactive
COc1ccc(CN(CCN(C)C)c2ccccn2)cc1,Potency,[1],inactive
same,Potency,[2],16800 nM (active)
same,activity (max response),[3],2.63%
same,Potency,[4],inactive
O=C1CC[C@@H](C(=O)O)N1,Potency,[1],inactive
same,Potency,[2],1.5 nM (active)
same,activity (max response),[3],-6.66%
same,Potency,[4],inactive
NC(N)=NCCC[C@H](N)C(=O)O,"activity change, negative = inhibition",[1],2.52% [at 4.83 µM]
same,viability (% of control),[2],90.4% [at 4.97 µM]
same,activity (max response),[3],-3.82%
same,"activity change, negative = viability loss",[4],-23.9% [at 3.81 µM]
